Experimental data published in PubChem BioAssay (EPA / NIEHS).
Active and inactive are the calls of the source. The calls were made as follows: active = hit-call score of the fitted dose curve at least 0.9, where 1 is the maximum; inactive = score below 0.9.

Legend:
[1] = read-out: TIMP metallopeptidase inhibitor 2 (TIMP2), TIMP2 (gene 7077); assay: BSK_KF3CT_TIMP2: BioMAP Diversity Plus: KF3CT Assay for TIMP metallopeptidase inhibitor 2 (TIMP2) Biomarker Activity (AID 2283071); conditions: primary human keratinocytes with fibroblasts; actives raise or lower the signal
In short: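 Human primary keratinocyte/foreskin fibroblast co-culture dosed with chemical and sampled at 24 h. TIMP-2 levels quantified by ELISA; bidirectional fitting against DMSO negative control as baseline.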

[2] = read-out: Transforming growth factor beta 1 (TGFb1), TGFB1 (gene 7040); assay: BSK_KF3CT_TGFb1: BioMAP Diversity Plus: KF3CT Assay for Transforming growth factor beta 1 (TGFb1) Biomarker Activity (AID 2283072); conditions: primary human keratinocytes with fibroblasts; actives raise or lower the signal
In short: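 Human keratinocyte plus foreskin fibroblast primary co-culture, dosed with chemical for 24 h. TGF-b1 quantified by ELISA. Activity fitted bidirectionally against DMSO negative control as baseline.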

[3] = read-out: C-C motif chemokine 2 (Homo sapiens) (UniProt P13500); assay: BSK_KF3CT_MCP1: BioMAP Diversity Plus: KF3CT Assay for Monocyte Chemoattractant Protein 1 (MCP1/CCL2) Biomarker Activity (AID 2283073); conditions: primary human keratinocytes with fibroblasts; actives raise or lower the signal
In short: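 Keratinocytes and foreskin fibroblasts were co-cultured, dosed with chemical, and sampled 24 h later. MCP-1 was quantified by ELISA, and the endpoint was analyzed with bidirectional fitting using DMSO as negative control.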

[4] = read-out: urokinase plasminogen activator (uPA), PLAU (gene 5328); assay: BSK_KF3CT_uPA: BioMAP Diversity Plus: KF3CT Assay for urokinase plasminogen activator (uPA) Biomarker Activity (AID 2283075); conditions: primary human keratinocytes with fibroblasts; actives raise or lower the signal
In short: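 ELISA readout of uPA, analyzed for signal gain or loss relative to DMSO, from a human primary keratinocyte–foreskin fibroblast co-culture measured 24 h after chemical treatment.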

[5] = read-out: CD40, CD40 (gene 958); assay: BSK_LPS_CD40: BioMAP Diversity Plus: LPS Assay for CD40 Biomarker Activity (AID 2283076); conditions: primary human HUVEC with PBMC; actives raise or lower the signal
In short: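 CD40 signal, measured by ELISA, is fitted in both directions relative to DMSO vehicle. The system is an LPS-driven human vascular primary co-culture of endothelial cells and PBMC, sampled 24 h after compound addition.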

[6] = read-out: E-selectin (Homo sapiens) (UniProt P16581); assay: BSK_LPS_Eselectin: BioMAP Diversity Plus: LPS Assay for Eselectin Biomarker Activity (AID 2283077); conditions: primary human HUVEC with PBMC; actives raise or lower the signal
In short: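 Signal of E-selectin, detected by ELISA, served as the endpoint; cells were umbilical vein endothelium with PBMC, read 24 h after treatment. DMSO defined baseline, and both increases and decreases were fitted.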

[7] = read-out: Interleukin-8 (IL8), CXCL8 (gene 3576); assay: BSK_LPS_IL8: BioMAP Diversity Plus: LPS Assay for Interleukin-8 (IL8) Biomarker Activity (AID 2283078); conditions: primary human HUVEC with PBMC; actives raise or lower the signal
In short: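 Endothelial cells and PBMC from human donors are co-cultured, treated with chemicals and LPS, then assayed for IL-8 by ELISA after 24 h. Parallel SRB staining (0.1% SRB after 10% TCA fixation, 560 nm) flags cytotoxicity.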

[8] = BSK_LPS_SRB: Viability Assessment in the BioMAP Diversity Plus: LPS Assay (AID 2283079); conditions: primary human HUVEC with PBMC;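 also: total protein by sulforhodamine B absorbance as a cytotoxicity measure; measured one day after compound addition; fitted in both directions against DMSO so loss or gain of signal counts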
In short: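 Overt cytotoxicity was gauged by sulforhodamine B total-protein staining in a primary human vascular endothelial and mononuclear cell co-culture 24 h post-dosing. Activity was fitted in both directions relative to DMSO.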

[9] = read-out: Interleukin-1 alpha (IL1a), IL1A (gene 3552); assay: BSK_LPS_IL1a: BioMAP Diversity Plus: LPS Assay for Interleukin-1 alpha (IL1a) Biomarker Activity (AID 2283080); conditions: primary human HUVEC with PBMC; actives raise or lower the signal
In short: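 Measured: IL-1 alpha via ELISA at 24 h in LPS-activated human umbilical vein endothelium–PBMC co-culture. Baseline: DMSO, bidirectional fitting.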

[10] = read-out: Monocyte Chemoattractant Protein-1 (MCP1), CCL2 (gene 6347); assay: BSK_LPS_MCP1: BioMAP Diversity Plus: LPS Assay for Monocyte Chemoattractant Protein-1 (MCP1) Biomarker Activity (AID 2283081); conditions: primary human HUVEC with PBMC; actives raise or lower the signal;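 as to AC50: secreted MCP-1 protein quantified by ELISA in culture supernatant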
In short: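 LPS-stimulated HUVEC/PBMC co-culture; chemical, 24 h; MCP-1 by ELISA; bidirectional fit vs DMSO; cytotoxicity via SRB (0.1% stain, 10% TCA fix, 560 nm) in parallel wells.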

[11] = BSK_LPS_PGE2: BioMAP Diversity Plus: LPS Assay for Prostaglandin E2 (PGE2) Biomarker Activity (AID 2283082); conditions: primary human HUVEC with PBMC; actives raise or lower the signal;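 as to AC50: secreted prostaglandin E2 measured by ELISA in LPS-stimulated co-culture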
In short: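 HUVEC plus PBMC co-culture stimulated with LPS; secreted PGE2 quantified by ELISA 24 h after chemical dosing. Activity fitted bidirectionally against DMSO as negative control and baseline; parallel SRB total-protein staining served as cytotoxicity check.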

[12] = read-out: Macrophage colony-stimulating factor (MCSF), CSF1 (gene 1435); assay: BSK_LPS_MCSF: BioMAP Diversity Plus: LPS Assay for Macrophage colony-stimulating factor (MCSF) Biomarker Activity (AID 2283083); conditions: primary human HUVEC with PBMC; actives raise or lower the signal
In short: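 Compound is added to a human vascular primary co-culture of umbilical vein endothelium and blood mononuclear cells. After 24 h, M-CSF is quantified by ELISA. Signal changes are fitted in both directions against DMSO.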

[13] = read-out: Tissue Factor, F3 (gene 2152); assay: BSK_LPS_TissueFactor: BioMAP Diversity Plus: LPS Assay for Tissue Factor Biomarker Activity (AID 2283084); conditions: primary human HUVEC with PBMC; actives raise or lower the signal
In short: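 In this co-culture system of umbilical vein endothelium with PBMC, stimulated with LPS, cell-surface CD142 is detected by ELISA at 24 h. Endpoint values derive from bidirectional fitting, DMSO serving as baseline.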

[14] = read-out: Tumor necrosis factor (Homo sapiens) (UniProt P01375); assay: BSK_LPS_TNFa: BioMAP Diversity Plus: LPS Assay for Tumour Necrosis Factor alpha (TNFa) Biomarker Activity (AID 2283085); conditions: primary human HUVEC with PBMC; actives raise or lower the signal
In short: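 Human umbilical vein endothelial cells co-cultured with PBMC were exposed to test chemical and TNFa measured by ELISA 24 h after dosing. Bidirectional curve fitting was done relative to DMSO as negative control and baseline.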

[15] = read-out: Vascular cell adhesion molecule 1 (VCAM1), VCAM1 (gene 7412); assay: BSK_LPS_VCAM1: BioMAP Diversity Plus: LPS Assay for Vascular cell adhesion molecule 1 (VCAM1) Biomarker Activity (AID 2283086); conditions: primary human HUVEC with PBMC; actives raise or lower the signal
In short: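 Human umbilical vein endothelial cells co-cultured with peripheral blood mononuclear cells under LPS stimulation were exposed to test chemical for 24 h. VCAM-1 levels were then measured by ELISA, with bidirectional curve fitting relative to DMSO as negative control and baseline.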

[16] = read-out: CD38, CD38 (gene 952); assay: BSK_SAg_CD38: BioMAP Diversity Plus: SAg Assay for CD38 Biomarker Activity (AID 2283087); conditions: primary human HUVEC with PBMC; actives raise or lower the signal
In short: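 Fluorescence ELISA of cell-surface CD38 served as the read-out, with either increase or decrease fitted against DMSO controls. Cells were a human umbilical vein endothelium plus PBMC co-culture under SEB/TSST-1 stimulation, measured 24 h after dosing.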

[17] = read-out: CD40, CD40 (gene 958); assay: BSK_SAg_CD40: BioMAP Diversity Plus: SAg Assay for CD40 Biomarker Activity (AID 2283088); conditions: primary human HUVEC with PBMC; actives raise or lower the signal
In short: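 Fluorescence ELISA read-out of CD40 from umbilical vein endothelium plus peripheral blood mononuclear cells, sampled 24 h after dosing. Values come from bidirectional curve fitting with DMSO as baseline.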

[18] = read-out: CD69, CD69 (gene 969); assay: BSK_SAg_CD69: BioMAP Diversity Plus: SAg Assay for CD69 Biomarker Activity (AID 2283089); conditions: primary human HUVEC with PBMC; actives raise or lower the signal;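 as to AC50: cell surface CD69 protein quantified by ELISA with fluorescence detection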
In short: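 HUVEC co-cultured with PBMC were dosed with chemical, and CD69 was measured by ELISA with fluorescence read-out 24 h later. Bidirectional curve fitting used DMSO as negative control and activity baseline.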

[19] = read-out: Monocyte Chemoattractant Protein-1 (MCP1), CCL2 (gene 6347); assay: BSK_SAg_MCP1: BioMAP Diversity Plus: SAg Assay for Monocyte Chemoattractant Protein-1 (MCP1) Biomarker Activity (AID 2283090); conditions: primary human HUVEC with PBMC; actives raise or lower the signal
In short: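 MCP-1 levels in the endothelial–PBMC SAg co-culture were quantified by ELISA at 24 h post-dosing; both increases and decreases versus DMSO scored. Cytotoxicity monitored by SRB total protein in parallel cultures.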

[20] = read-out: Matrix Metallopeptidase 9 (MMP9), MMP9 (gene 4318); assay: BSK_KF3CT_MMP9: BioMAP Diversity Plus: KF3CT Assay for Matrix Metallopeptidase 9 (MMP9) Biomarker Activity (AID 2283074); conditions: primary human keratinocytes with fibroblasts; actives raise or lower the signal;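 as to AC50: MMP9 protein level quantified by ELISA in the co-culture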
In short: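 Human keratinocyte/foreskin fibroblast co-culture; compound added; 24 h; MMP-9 by ELISA; bidirectional fit vs DMSO baseline.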

Measured: AC50

E-selectin (Homo sapiens), sequence (P16581 whole entry, looked up): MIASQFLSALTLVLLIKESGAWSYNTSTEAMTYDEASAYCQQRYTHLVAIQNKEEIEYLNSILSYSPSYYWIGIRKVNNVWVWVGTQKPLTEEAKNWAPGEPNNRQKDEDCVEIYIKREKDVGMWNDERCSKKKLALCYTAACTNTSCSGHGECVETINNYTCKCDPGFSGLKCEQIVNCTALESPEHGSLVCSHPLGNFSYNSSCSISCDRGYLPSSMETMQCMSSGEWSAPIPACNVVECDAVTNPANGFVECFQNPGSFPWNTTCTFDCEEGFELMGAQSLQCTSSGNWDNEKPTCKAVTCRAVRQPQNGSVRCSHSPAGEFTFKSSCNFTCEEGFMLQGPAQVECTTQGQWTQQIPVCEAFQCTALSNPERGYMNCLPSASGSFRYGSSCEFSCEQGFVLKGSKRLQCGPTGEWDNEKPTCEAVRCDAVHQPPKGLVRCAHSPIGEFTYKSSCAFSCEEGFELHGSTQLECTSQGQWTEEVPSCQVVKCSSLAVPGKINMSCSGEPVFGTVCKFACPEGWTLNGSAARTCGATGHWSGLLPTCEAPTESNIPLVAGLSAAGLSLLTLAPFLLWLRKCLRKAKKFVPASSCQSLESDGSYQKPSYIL
Tumor necrosis factor (Homo sapiens), sequence (P01375 whole entry, looked up): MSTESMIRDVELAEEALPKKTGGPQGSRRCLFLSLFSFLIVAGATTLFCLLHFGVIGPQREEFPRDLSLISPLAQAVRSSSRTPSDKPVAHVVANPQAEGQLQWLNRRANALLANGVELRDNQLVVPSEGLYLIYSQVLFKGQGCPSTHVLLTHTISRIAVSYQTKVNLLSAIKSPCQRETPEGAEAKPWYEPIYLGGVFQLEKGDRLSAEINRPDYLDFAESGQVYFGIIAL

Cc1cnc(C2=NC(C)(C(C)C)C(=O)N2)c(C(=O)O)c1 (stereo unspecified)
not listed: [20]
inactive: all other assays above

COC(=O)NC(=S)Nc1ccccc1NC(=S)NC(=O)OC
active: [12] 22.8 µM | [16] 28.4 µM
not listed: [6] | [7]
inactive: all other assays above

CO/N=C(/C1=NOCCO1)c1ccccc1Oc1ncnc(Oc2ccccc2Cl)c1F
active: [3] 28.6 µM | [20] 30.6 µM | [5] 13 µM | [7] 20 µM | [8] 11.4 µM | [10] 22.1 µM | [12] 19.2 µM | [16] 22.3 µM | [17] 14.9 µM | [18] 9.36 µM | [19] 27.2 µM
inactive: [1] | [2] | [4] | [9] | [11] | [13] | [14] | [15]

O=P(O)(O)CCCl
not listed: [7]
inactive: all other assays above

COC(=O)c1c(C(F)F)nc(C(F)(F)F)c(C2=NCCS2)c1CC(C)C
active: [5] 7.78 µM | [8] 31.9 µM | [11] 12.2 µM | [12] 14.3 µM | [14] 8.66 µM | [16] 25.7 µM | [17] 24 µM
not listed: [6] | [7]
inactive: all other assays above

Cc1cc(C)nc(Nc2ccccc2)n1
active: [7] 26.8 µM | [16] 20 µM
not listed: [6]
inactive: all other assays above

CS(=O)(=O)c1cc(C(F)(F)F)ccc1C(=O)c1cnoc1C1CC1
active: [16] 5.57 µM
not listed: [6] | [7]
inactive: all other assays above

CCCCC(O)(Cn1cncn1)c1ccc(Cl)cc1Cl (stereo unspecified)
active: [11] 3.81 µM
not listed: [6]
inactive: all other assays above

O=C(O)c1c(Cl)ccc2cc(Cl)cnc12
not listed: [6]
inactive: all other assays above

OC(c1ccc(Cl)cc1)(c1ccc(Cl)cc1)C(Cl)(Cl)Cl
active: [1] 9.48 µM | [2] 9.69 µM | [3] 11 µM | [20] 7.26 µM | [4] 7.28 µM | [5] 30.5 µM | [9] 27.4 µM | [10] 30.6 µM | [11] 17.5 µM | [12] 29.5 µM | [13] 20 µM | [14] 30.8 µM | [15] 29.3 µM | [16] 29.7 µM | [17] 29.9 µM | [18] 30 µM | [19] 30.7 µM

CSC(=O)c1c(C(F)F)nc(C(F)(F)F)c(C(=O)SC)c1CC(C)C
active: [5] 16.3 µM | [8] 26.3 µM | [9] 15.1 µM | [12] 20 µM | [16] 20.8 µM | [17] 34 µM | [19] 13.9 µM
not listed: [6] | [7] | [20]
inactive: all other assays above

COc1cc(Cl)c(OC)cc1Cl
not listed: [6] | [20]
inactive: all other assays above

Clc1nc(Cl)nc(Nc2ccccc2Cl)n1
not listed: [7] | [20]
inactive: all other assays above

Nc1c(Cl)c(Cl)nc(C(=O)O)c1Cl
not listed: [7] | [20]
inactive: all other assays above
